In PubChem BioAssay (EPA / NIEHS):
Where “and” joins values, the source holds several entries; their conditions need not be identical. Equal values may be shown once. Inconclusive results are not listed. A structure can be active in one record and inactive in another. Calls of active or inactive are those of the source. The calls were made as follows, unless noted: active = hit-call score of the fitted dose curve at least 0.9, where 1 is the maximum; inactive = score below 0.9.

Key:
[1] = CCTE_Mundy_HCI_Cortical_NOG_NeuriteCount: CCTE's Neurite Outgrowth Assay in rat cortical cells for Neurite Count, Mundy Lab (AID 2284212);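 also: cells fixed about two days after chemical exposure began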
Procedure, shortened: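 Rat cortical primary cells; compound added 2 h post-plating, 1/10 dilution of working solution. Anti-betaIII-tubulin/AF488 ICC; ArrayScan neurite count vs DMSO.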

[2] = CCTE_Mundy_HCI_Cortical_NOG_NeuriteLength: CCTE's Neurite Outgrowth Assay in rat cortical cells for Neurite Length, Mundy Lab (AID 2284213);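 also: neurites imaged about 48 to 50 h after chemical exposure began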
Procedure, shortened: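 First, rat primary cortical cells were plated and, 2 h later, given test chemical as a 1/10 dilution. Finally, βIII-tubulin immunostaining enabled automated imaging of neurite length.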

[3] = CCTE_Mundy_HCI_Cortical_Synap_Neur_Matur_NeuriteLength: CCTE's Synaptogenesis and Neurite Maturation Assay in rat cortical cells for Neurite Length, Mundy Lab (AID 2284214)
Procedure, shortened: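 Read-out: high-content imaging of MAP2-labelled neurites, with synaptophysin and Hoechst co-stain, in rat cortical cultures fixed at DIV 12. Activity fitted in positive direction relative to DMSO baseline.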

[4] = CCTE_Mundy_HCI_Cortical_Synap_Neur_Matur_NeuriteSpotCountPerNeuron: CCTE's Synaptogenesis and Neurite Maturation Assay in rat cortical cells for Neurite Spot Count per Neuron Count, Mundy Lab (AID 2284215)
Procedure, shortened: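 Rat primary cortical cultures given AraC at DIV 5, dosed from DIV 7 to DIV 12 with media change. Fixed, stained for MAP2, synaptophysin and Hoechst; neurite-associated synaptophysin puncta per neuron quantified by high-content imaging versus DMSO.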

[5] = CCTE_Mundy_HCI_Cortical_Synap_Neur_Matur_SynapseCount: CCTE's Synaptogenesis and Neurite Maturation Assay in rat cortical cells for Synapse Count, Mundy Lab (AID 2284218)
Procedure, shortened: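 Read-out: synapse number per neuron, automated high-content imaging of fixed cells immunostained for MAP2 and synaptophysin plus Hoechst nuclei. Rat primary cortical cultures, AraC at DIV 5, chemical dosing DIV 7–12. Positive-direction fit relative to DMSO.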

[6] = CCTE_Mundy_HCI_Cortical_Synap_Neur_Matur_NeuriteCount: CCTE's Synaptogenesis and Neurite Maturation Assay in rat cortical cells for Neurite Count, Mundy Lab (AID 2284222)
Procedure, shortened: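 Chemical exposure runs DIV 7–12 in rat cortical cultures, glia suppressed by AraC at DIV 5; measurement is at DIV 12. Imaging-derived neurite counts are fitted against DMSO baseline.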

[7] = CCTE_Mundy_HCI_Cortical_Synap_Neur_Matur_CellBodySpotCount: CCTE's Synaptogenesis and Neurite Maturation Assay in rat cortical cells for Cell Body Spot Count, Mundy Lab (AID 2284223)
Procedure, shortened: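 Primary rat cortical cultures, AraC added at DIV 5; dosed DIV 7 through DIV 12 […]. Fixed, stained for MAP2 and synaptophysin with Hoechst; cell body-associated synaptophysin puncta per neuron counted by high-content imaging, loss vs DMSO.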

[8] = UKN4_HCS_LUHMES_cell_viability: Viability Assessment in the University of Konstanz (UKN) Leist Lab Neurite Outgrowth Assay in human LUHMES cells (UKN4) (AID 2284232)
Procedure, shortened: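 Day-2 differentiated LUHMES, 30000 cells/well, dosed ~30 min–2 h post-seeding; 24 h treatment incl. staining; Hoechst H-33342 + calcein-AM at 23.5 h; HCS imaging; DMSO-normalized, bidirectional fit.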

[9] = UKN2_HCS_IMR90_cell_viability: Viability Assessment in the University of Konstanz (UKN) Leist Lab Neural Crest Cell Migration Assay in human induced IMR90 Pluripotent Stem Cells (UKN2) (AID 2284233);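 also: cells exposed to compound for 24 h after a 24 h migration phase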
Procedure, shortened: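 After calcein-AM/Hoechst staining, viability is quantified by high-content fluorescence imaging, relative to DMSO, in iPSC (IMR90)-derived neural crest cells. Exposure lasts 24 h, starting after a 24 h migration period on PLO/laminin/fibronectin coating.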

[10] = CCTE_Mundy_HCI_Cortical_NOG_NeuronCount: CCTE's Neurite Outgrowth Assay in rat cortical cells for Neuron Count, Mundy Lab (AID 2284236; active = hit-call score of the fitted dose curve at least 0.9, where 1 is the maximum;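 also: neurons counted by imaging betaIII-tubulin and Hoechst stained cortical cells; cells exposed to compound for about 48 hours before fixation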)
Procedure, shortened: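 Read-out: neuron number by high-content imaging of betaIII-tubulin (Alexa Fluor-488) and Hoechst-labelled rat primary cortical cells.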

[11] = CCTE_Mundy_HCI_Cortical_NOG_BPCount: CCTE's Neurite Outgrowth Assay in rat cortical cells for Branch Point Count, Mundy Lab (AID 2284237);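 also: branch points counted about two days after chemical exposure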
Procedure, shortened: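 Measured 50.33 h after dosing, this morphology endpoint uses rat primary cortical cultures labelled for betaIII-tubulin. Branch points are quantified by high-content imaging, with DMSO as negative control and baseline.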

[12] = CCTE_Mundy_HCI_hNP1_Casp3_7: CCTE's Caspase-Glo 3/7 Assay in human neuroprogenitor cells for Apoptosis, Mundy Lab (AID 2284240)
Procedure, shortened: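 Apoptosis is scored by activated caspase-3/7 luminescence in WA09-derived neural progenitor cells, measured 26.5 h after chemical dosing. Values represent gain of signal relative to DMSO vehicle.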

[13] = CCTE_Mundy_HCI_hNP1_CellTiter: CCTE's Cell Titer-Glo 2 Assay in human neuroprogenitor cells for Viability, Mundy Lab (AID 2284241; active = hit-call score of the fitted dose curve at least 0.9, where 1 is the maximum)
Procedure, shortened: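 Human neural progenitor cells (hNP1, WA09-derived) were plated on poly-L-ornithine/laminin and grown 40 to 44 hours at 37 °C, 5% CO2 before chemical addition. Twenty-four hours later, ATP was measured by CellTiter-Glo luminescence; loss of signal versus DMSO indicates reduced viability.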

[14] = CCTE_Mundy_HCI_Cortical_Synap_Neur_Matur_NeuronCount: CCTE's Synaptogenesis and Neurite Maturation Assay in rat cortical cells for Neuron Count, Mundy Lab (AID 2284242; active = hit-call score of the fitted dose curve at least 0.9, where 1 is the maximum;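 also: hits reduce neuron count versus DMSO baseline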)
Procedure, shortened: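 Rat cortical cultures; AraC DIV 5; chemical dosing + media change DIV 7 to DIV 12 (288.33 h readout). Fix, Hoechst, anti-MAP2/anti-synaptophysin immunostain; HCI neuron count vs DMSO baseline.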

[15] = read-out: Monokine induced gamma interferon (MIG), CXCL9 (gene 4283); assay: BSK_KF3CT_MIG: BioMAP Diversity Plus: KF3CT Assay for Monokine induced gamma interferon (MIG) Biomarker Activity (AID 2284248); settings: primary human keratinocytes with fibroblasts
Procedure, shortened: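 Human keratinocyte–foreskin fibroblast co-culture; MIG measured by ELISA 24 h after chemical dosing, fitted upward versus DMSO. Cytotoxicity was assessed in parallel cultures by SRB total-protein staining read at 560 nm.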

[16] = read-out: Collagen I, COL1A1 (gene 1277); assay: BSK_hDFCGF_CollagenI: BioMAP Diversity Plus: hDFCGF Assay for Collagen I Biomarker Activity (AID 2284250); settings: primary human foreskin fibroblasts
Procedure, shortened: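 ELISA read-out of Collagen I in human dermal foreskin fibroblast cultures, 24 h after dosing. Gain of signal versus DMSO vehicle defines activity.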

[17] = read-out: Interferon-inducible T-cell alpha chemoattractant (ITAC), CXCL11 (gene 6373); assay: BSK_hDFCGF_ITAC: BioMAP Diversity Plus: hDFCGF Assay for Interferon-inducible T-cell alpha chemoattractant (ITAC) Biomarker Activity (AID 2284251); settings: primary human foreskin fibroblasts
Procedure, shortened: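 I-TAC levels were read by ELISA on human dermal foreskin fibroblast primary cultures 24 h after dosing, analysed against DMSO in the positive direction. Cytotoxicity was assessed alongside by sulforhodamine B total-protein staining.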

[18] = read-out: Plasminogen activator inhibitor-1 (PAI1), SERPINE1 (gene 5054); assay: BSK_KF3CT_PAI1: BioMAP Diversity Plus: KF3CT Assay for Plasminogen activator inhibitor-1 (PAI1) Biomarker Activity (AID 2284252); settings: primary human keratinocytes with fibroblasts
Procedure, shortened: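 Keratinocyte + dermal fibroblast co-culture (human primary); 24 h post-dose; PAI-1 by ELISA; gain-of-signal fit vs DMSO control.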

[19] = read-out: Interleukin-8 (IL8), CXCL8 (gene 3576); assay: BSK_KF3CT_IL8: BioMAP Diversity Plus: KF3CT Assay for Interleukin-8 (IL8) Biomarker Activity (AID 2284254); settings: primary human keratinocytes with fibroblasts
Procedure, shortened: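 Human keratinocyte/foreskin fibroblast co-culture dosed 24 h; IL-8 measured by ELISA relative to DMSO. Parallel cultures stained with SRB for total protein to flag cytotoxicity.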

[20] = read-out: Intercellular Adhesion Molecule 1 (ICAM1), ICAM1 (gene 3383); assay: BSK_BE3C_ICAM1: BioMAP Diversity Plus: BE3C Assay for Intercellular Adhesion Molecule 1 (ICAM1) Biomarker Activity (AID 2284278); settings: primary human bronchial epithelial cells;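 also: cell-surface ICAM-1 protein level quantified by ELISA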
Procedure, shortened: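 ELISA read-out of ICAM-1 on human lung bronchial epithelial primary cells, 24 h post-dosing; positive-direction curve fit, DMSO = baseline. SRB total-protein staining of parallel cultures flagged overt cytotoxicity.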

[21] = read-out: Interferon-inducible T-cell alpha chemoattractant (ITAC), CXCL11 (gene 6373); assay: BSK_BE3C_ITAC: BioMAP Diversity Plus: BE3C Assay for Interferon-inducible T-cell alpha chemoattractant (ITAC) Biomarker Activity (AID 2284279); settings: primary human bronchial epithelial cells
Procedure, shortened: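 BE3C cells (human primary bronchial epithelium), 24 h compound exposure, I-TAC by ELISA, DMSO = negative control/baseline, positive fitting direction.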

[22] = read-out: Interleukin-8 (IL8), CXCL8 (gene 3576); assay: BSK_BE3C_IL8: BioMAP Diversity Plus: BE3C Assay for Interleukin-8 (IL8) Biomarker Activity (AID 2284280); settings: primary human bronchial epithelial cells
Procedure, shortened: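 Primary human bronchial epithelial cells (BE3C system) were exposed to test chemical for 24 h, and IL-8 levels were then measured by ELISA. Activity was fitted in the positive (gain-of-signal) direction against a DMSO negative-control baseline.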

Measured: AC50

[Cd+2].[Cl-].[Cl-]
active: [1] 13.1 µM | [2] 12.4 µM | [3] 1.46 µM | [4] 1.19 µM | [5] 1.25 µM | [6] 2.71 µM | [7] 6.06 µM | [8] 8.98 µM | [9] 4.14 µM | [10] 9.84 µM | [11] 18.9 µM | [14] 0.728 µM | [15] 33.6 µM and 36.8 µM | [16] 1.42 µM and 465 nM | [17] 10 µM and 7.2 µM | [18] 34.5 µM and 29.9 µM | [19] 26.8 µM | [21] 28.9 µM and 31.5 µM | [22] 0.0538 µM
inactive: [12] | [13] | [19] | [20] | [22]
